In PubChem BioAssay (NCI):
Compounds without any hit were thinned out: in the full panel of roughly 83,000, 20% have a hit.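 Results are percent growth after 48 hours of single-concentration exposure. 100 means growth as in untreated cells, lower positive values show inhibition; negative values down to -100 show cell death.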 Values without a mark were called inactive. Activity calls are given as the source filed them. How the source made its calls: active means growth percent below 10; inactive means the rest.

What follows are molecules tested on MDA-MB-435 melanoma (assay: NCI-60 one-dose screen, 48 h (100 = growth as untreated, 0 = no growth, -100 = all killed)). Conditions: 10 µM unless noted.

Row | Structure (SMILES) | growth
1 | COc1cc(CCC[P+](c2ccccc2)(c2ccccc2)c2ccccc2)cc2c1OCO2 | 3.36% (active)
2 | Cc1cc(Cl)nc(NCc2cc(Nc3ccnc4cc(Cl)ccc34)ccc2F)n1 | 41.2%
3 | COc1ccc(C2c3ccc4ccccc4c3Oc3nc(C)[nH]c(=O)c32)cc1 (stereo unspecified) | 42.4%
4 | O=C1OC(c2nc3ccccc3s2)=C/C1=C\c1ccc(O)cc1 | 102%
5 | Cc1ccc(NS(=O)(=O)c2ccc3c(c2)C2OCCC2C(c2ccc(C(=O)C(C)C)cc2)N3)cc1C (stereo unspecified) | 36.3%
6 | CC1SC(c2ccc(OCc3ccccc3)cc2)N(NC(=O)C(O)(c2ccccc2)c2ccccc2)C1=O (stereo unspecified) | 57.7%
7 | S=C(Cc1ccc2c(c1)CCCC2)N1CCOCC1 | 101%
8 | CC1=CN2C(=O)C3C4=C(CCCC4)SC3N=C2CN1c1c(C)cccc1C (stereo unspecified) | 94.4%
9 | CC(=O)n1c(-c2ccc(Cl)cc2)nc2c(c1=O)C(c1ccc(Cl)cc1)c1sc3c(Cl)cccc3c1O2 (stereo unspecified) | -19.6% (active)
10 | O=C(N=c1oc2ccccc2cc1-c1cc2ccccc2[nH]1)c1ccc(Cl)cc1 | 96.4%
11 | Cn1ccc2c(c1=O)C(=O)c1nccc3c1c-2nc1ccccc13 | 76.4%
12 | COc1ccccc1CNCCCN1C(=O)c2ccc3c4c(ccc(c24)C1=O)C(=O)N(CCCNCCCCN)C3=O | 1.2% (active)
13 | C=C1C(=O)O[C@H]2[C@H]1CC/C(COC(=O)C(=O)c1cn(C)c3ccc(OC)cc13)=C\CC[C@@]1(C)O[C@@H]21 | -79.2% (active)
14 | O=C(NCCCNc1cc(-c2cn(-c3ccccc3)nc2-c2cccc(O)c2)ccn1)c1cccc(O)c1 | 32.1%
15 | Cc1c(C(=O)OC(=NC2CCCCC2)NC2CCCCC2)sc2c1c(=O)nc1c(C#N)n[nH]n12 | 117%
16 | COc1cc(N=Nc2ccc(N)cc2)c(OC)cc1N=Nc1ccccc1.[Cl][Zn][Cl] | 98.7%
17 | COc1cc(C2CC(c3cc(OC)c(OCCCOc4ccc(-n5c(/C=C/c6ccccc6)nc6ccccc6c5=O)cc4)c(OC)c3)=NO2)cc(OC)c1OC (stereo unspecified) | 110%
18 | COc1cc(/C=N/NC(=O)Cn2c(C(C)C)nc3ccccc32)ccc1O | 100%
19 | CC(C)(C)n1cc(-c2ccnc(NCCCNS(=O)(=O)c3ccccc3)c2)c(-c2ccccc2)n1 | 82.1%

Row | Structure (SMILES) | growth
20 | COc1ccc(S(=O)(=O)NCCNc2nccc(-c3c(-c4cccc(F)c4)nc4sccn34)n2)cc1 | 14.7%
21 | CCOC(=O)c1c(-c2ccc(Cl)cc2)c(C#N)c(=O)n(-c2ccccc2CC)c1N | 106%
22 | O=C(COc1ccc(/C=C2\Oc3ccccc3C2=O)cc1)c1ccc(Cl)cc1 | 90.7%
23 | Cc1ccc2nc3ccccc3c(NCc3ccccc3)c2c1 | 58.2%
24 | O=c1[nH]nc(-c2ccccc2)c2c(-c3ccccc3)onc12 | 16.7%
25 | O=C1C=C[C@]2(C[C@@H](c3cccc(C(F)(F)F)c3)O[C@@H](c3cccc(C(F)(F)F)c3)O2)O1 | -74.7% (active)
26 | Cc1ccc(-c2cc3c(cc2O)C2CCCCC2(N2CCOCC2)O3)cc1 (stereo unspecified) | 98.4%
27 | N#Cc1c(N2CCNCC2)nc2sc3cc(Cl)c(Cl)cc3n2c1=N | 113%
28 | Cc1c(O)cc(-c2cnc(N/N=C\c3ccc(Cl)cc3)s2)c(O)c1C | 97.5%
29 | COc1ccc(-c2cc(-c3cc(OC)ccc3OC)nc(SCC(=O)c3ccccc3)c2C#N)cc1 | 103%
30 | COCCc1ccc(OCC(O)CNC(C)C)cc1 (stereo unspecified) | 97.4%
31 | CC/C=C\CCC/C=C1/C(=O)C=C[C@@H]1C/C=C\CCCC(=O)O | 5.08% (active)
32 | COc1cccc(C(=O)NCCCNc2cc(-c3cn(-c4ccccc4)nc3-c3cccc(OC)c3)ccn2)c1 | 40.2%
33 | Cc1cc(C(=O)c2ccccc2)c(C)c2c1[nH]c1ccc(Cl)cc12 | -25.4% (active)
34 | Cc1ccc(C(=O)COc2cccc(/C=C3\Oc4ccccc4C3=O)c2)cc1 | 90.2%
35 | COc1cccc(-c2nn(-c3ccccc3)cc2-c2ccnc(NCCNC(=O)Nc3cccc(C(F)(F)F)c3)c2)c1 | 29.1%
36 | COc1ccc(/C=N/C2=C(C#N)C(c3ccc(OC)cc3)c3ccc4ccccc4c3O2)cc1 (stereo unspecified) | -10.9% (active)
37 | N#CC1=C(NC=O)Oc2c(ccc3ccccc23)C1c1ccccc1 (stereo unspecified) | -33% (active)
38 | CCCCc1ccc(Nc2ccc(Nc3ccc(CCCC)cc3S(=O)(=O)O)c3c2C(=O)c2ccccc2C3=O)c(S(=O)(=O)O)c1 | 84.6%

What follows are molecules tested on SW-620 colon in the same assay as above. Conditions: 10 µM unless noted.

Row | Structure (SMILES) | growth
39 | COc1cc(CCC[P+](c2ccccc2)(c2ccccc2)c2ccccc2)cc2c1OCO2 | 37.6%
40 | Cc1cc(Cl)nc(NCc2cc(Nc3ccnc4cc(Cl)ccc34)ccc2F)n1 | 43.9%
41 | COc1ccc(C2c3ccc4ccccc4c3Oc3nc(C)[nH]c(=O)c32)cc1 (stereo unspecified) | 97.4%
42 | O=C1OC(c2nc3ccccc3s2)=C/C1=C\c1ccc(O)cc1 | 94.4%
43 | Cc1ccc(NS(=O)(=O)c2ccc3c(c2)C2OCCC2C(c2ccc(C(=O)C(C)C)cc2)N3)cc1C (stereo unspecified) | 51.4%
44 | CC1SC(c2ccc(OCc3ccccc3)cc2)N(NC(=O)C(O)(c2ccccc2)c2ccccc2)C1=O (stereo unspecified) | 69.7%
45 | S=C(Cc1ccc2c(c1)CCCC2)N1CCOCC1 | 114%
46 | CC1=CN2C(=O)C3C4=C(CCCC4)SC3N=C2CN1c1c(C)cccc1C (stereo unspecified) | 88.9%
47 | CC(=O)n1c(-c2ccc(Cl)cc2)nc2c(c1=O)C(c1ccc(Cl)cc1)c1sc3c(Cl)cccc3c1O2 (stereo unspecified) | -11.1% (active)
48 | O=C(N=c1oc2ccccc2cc1-c1cc2ccccc2[nH]1)c1ccc(Cl)cc1 | 25.1%
49 | Cn1ccc2c(c1=O)C(=O)c1nccc3c1c-2nc1ccccc13 | -76.3% (active)
50 | COc1ccccc1CNCCCN1C(=O)c2ccc3c4c(ccc(c24)C1=O)C(=O)N(CCCNCCCCN)C3=O | -0.0566% (active)
51 | C=C1C(=O)O[C@H]2[C@H]1CC/C(COC(=O)C(=O)c1cn(C)c3ccc(OC)cc13)=C\CC[C@@]1(C)O[C@@H]21 | -63.6% (active)
52 | O=C(NCCCNc1cc(-c2cn(-c3ccccc3)nc2-c2cccc(O)c2)ccn1)c1cccc(O)c1 | 51%
53 | Cc1c(C(=O)OC(=NC2CCCCC2)NC2CCCCC2)sc2c1c(=O)nc1c(C#N)n[nH]n12 | 107%
54 | COc1cc(N=Nc2ccc(N)cc2)c(OC)cc1N=Nc1ccccc1.[Cl][Zn][Cl] | 105%
55 | COc1cc(C2CC(c3cc(OC)c(OCCCOc4ccc(-n5c(/C=C/c6ccccc6)nc6ccccc6c5=O)cc4)c(OC)c3)=NO2)cc(OC)c1OC (stereo unspecified) | 104%
56 | COc1cc(/C=N/NC(=O)Cn2c(C(C)C)nc3ccccc32)ccc1O | 95.7%
57 | CC(C)(C)n1cc(-c2ccnc(NCCCNS(=O)(=O)c3ccccc3)c2)c(-c2ccccc2)n1 | 77.1%

Row | Structure (SMILES) | growth
58 | COc1ccc(S(=O)(=O)NCCNc2nccc(-c3c(-c4cccc(F)c4)nc4sccn34)n2)cc1 | 52.6%
59 | CCOC(=O)c1c(-c2ccc(Cl)cc2)c(C#N)c(=O)n(-c2ccccc2CC)c1N | 99.9%
60 | O=C(COc1ccc(/C=C2\Oc3ccccc3C2=O)cc1)c1ccc(Cl)cc1 | 115%
61 | Cc1ccc2nc3ccccc3c(NCc3ccccc3)c2c1 | 24.3%
62 | O=c1[nH]nc(-c2ccccc2)c2c(-c3ccccc3)onc12 | 22.2%
63 | O=C1C=C[C@]2(C[C@@H](c3cccc(C(F)(F)F)c3)O[C@@H](c3cccc(C(F)(F)F)c3)O2)O1 | -48.1% (active)
64 | Cc1ccc(-c2cc3c(cc2O)C2CCCCC2(N2CCOCC2)O3)cc1 (stereo unspecified) | 117%
65 | N#Cc1c(N2CCNCC2)nc2sc3cc(Cl)c(Cl)cc3n2c1=N | 99%
66 | Cc1c(O)cc(-c2cnc(N/N=C\c3ccc(Cl)cc3)s2)c(O)c1C | 107%
67 | COc1ccc(-c2cc(-c3cc(OC)ccc3OC)nc(SCC(=O)c3ccccc3)c2C#N)cc1 | 98.6%
68 | COCCc1ccc(OCC(O)CNC(C)C)cc1 (stereo unspecified) | 105%
69 | CC/C=C\CCC/C=C1/C(=O)C=C[C@@H]1C/C=C\CCCC(=O)O | 9.71% (active)
70 | COc1cccc(C(=O)NCCCNc2cc(-c3cn(-c4ccccc4)nc3-c3cccc(OC)c3)ccn2)c1 | 54.4%
71 | Cc1cc(C(=O)c2ccccc2)c(C)c2c1[nH]c1ccc(Cl)cc12 | 26.3%
72 | Cc1ccc(C(=O)COc2cccc(/C=C3\Oc4ccccc4C3=O)c2)cc1 | 123%
73 | COc1cccc(-c2nn(-c3ccccc3)cc2-c2ccnc(NCCNC(=O)Nc3cccc(C(F)(F)F)c3)c2)c1 | 39%
74 | COc1ccc(/C=N/C2=C(C#N)C(c3ccc(OC)cc3)c3ccc4ccccc4c3O2)cc1 (stereo unspecified) | 43.3%
75 | N#CC1=C(NC=O)Oc2c(ccc3ccccc23)C1c1ccccc1 (stereo unspecified) | 21.3%
76 | CCCCc1ccc(Nc2ccc(Nc3ccc(CCCC)cc3S(=O)(=O)O)c3c2C(=O)c2ccccc2C3=O)c(S(=O)(=O)O)c1 | 98.6%
